According to PubChem BioAssay AID1159580 (chemical genetic matrix, 2015):
Several values for one entry are separate records, joined by “and”; a condition that tells them apart may be missing. Equal values may be shown once. The campaign covered roughly 5,500 compounds. About 2,000 (36%) were called active. Roughly 18% stayed inconclusive and do not appear here. No stated cut-off is given here; in the data, active means normalized growth mostly below about 0.91 (no sharp cut-off); inconclusive means no clear call, values can overlap the other calls; inactive means mostly above about 0.92. The list shows a part of the results.

Assay: chemical genetic growth profiling, strain panel (AID 1159580);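 further: tested at 20 µM; growth read once vehicle control cultures reached saturation at 30 °C; 1 = growth at the plate median or of vehicle wells; lower values mean less growth of the strain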
Conditions: growth OD

Measured: normalized growth

COc1ccc(C(=O)O)cc1OC
inactive: S. cerevisiae deletion strains, locus YAL013W, strain DEP1, active compounds read low 1.02 | S. cerevisiae deletion strains, locus YAL021C, strain ccr4, active compounds read low 0.981 | S. cerevisiae deletion strains, locus YAL026C, strain drs2, active compounds read low 0.996 | S. cerevisiae deletion strains, locus YAL030W, strain snc1, active compounds read low 0.995 | S. cerevisiae deletion strains, locus YBL061C, strain skt5, active compounds read low 1 | S. cerevisiae deletion strains, locus YBR009C, strain hhf1, active compounds read low 1.01 | S. cerevisiae deletion strains, locus YBR021W, strain FUR4, active compounds read low 1.02 | S. cerevisiae deletion strains, locus YBR023C, strain chs3, active compounds read low 1.01 | S. cerevisiae deletion strains, locus YBR171W, strain sec66, active compounds read low 0.996 | S. cerevisiae deletion strains, locus YBR229C, strain ROT2, active compounds read low 1 | S. cerevisiae deletion strains, locus YBR231C, strain swc5, active compounds read low 0.996 | S. cerevisiae deletion strains, locus YBR279W, strain paf1, active compounds read low 0.997 | S. cerevisiae deletion strains, locus YCL011C, strain gbp2, active compounds read low 1 | S. cerevisiae deletion strains, locus YCL016C, strain dcc1, active compounds read low 1 | S. cerevisiae deletion strains, locus YCL029C, strain bik1, active compounds read low 0.992 | S. cerevisiae deletion strains, locus YCL069W, strain vba3, active compounds read low 1 | S. cerevisiae deletion strains, locus YCR088W, strain abp1, active compounds read low 0.996 | S. cerevisiae deletion strains, locus YDL005C, strain med2, active compounds read low 0.996 | S. cerevisiae deletion strains, locus YDL035C, strain GPR1, active compounds read low 1.08 | S. cerevisiae deletion strains, locus YDL040C, strain nat1, active compounds read low 0.997 | S. cerevisiae deletion strains, locus YDL074C, strain BRE1, active compounds read low 1.17 | S. cerevisiae deletion strains, locus YDL101C, strain DUN1, active compounds read low 1 | S. cerevisiae deletion strains, locus YDL185W, strain tfp1, active compounds read low 0.988 | S. cerevisiae deletion strains, locus YDL192W, strain arf1, active compounds read low 1.03 | S. cerevisiae deletion strains, locus YDR001C, strain nth1, active compounds read low 0.994 | S. cerevisiae deletion strains, locus YDR069C, strain doa4, active compounds read low 1.01 | S. cerevisiae deletion strains, locus YDR101C, strain arx1, active compounds read low 1.01 | S. cerevisiae deletion strains, locus YDR137W, strain rgp1, active compounds read low 1.02 | S. cerevisiae deletion strains, locus YDR159W, strain sac3, active compounds read low 0.964 | S. cerevisiae deletion strains, locus YDR162C, strain NBP2, active compounds read low 1.04 | S. cerevisiae deletion strains, locus YDR195W, strain ref2 0.908 | S. cerevisiae deletion strains, locus YDR297W, strain sur2, active compounds read low 1 | S. cerevisiae deletion strains, locus YDR318W, strain mcm21, active compounds read low 1 | S. cerevisiae deletion strains, locus YDR334W, strain swr1, active compounds read low 0.998 | S. cerevisiae deletion strains, locus YDR335W, strain msn5, active compounds read low 1 | S. cerevisiae deletion strains, locus YDR388W, active compounds read low 1 | S. cerevisiae deletion strains, locus YDR392W, strain spt3, active compounds read low 0.984 | S. cerevisiae deletion strains, locus YDR502C, strain sam2, active compounds read low 0.991 | S. cerevisiae deletion strains, locus YEL003W, strain gim4, active compounds read low 0.992 | S. cerevisiae deletion strains, locus YEL037C, strain rad23, active compounds read low 0.989 | S. cerevisiae deletion strains, locus YEL061C, strain CIN8 (second series), active compounds read low 0.998 | S. cerevisiae deletion strains, locus YER015W, strain faa2, active compounds read low 0.992 | S. cerevisiae deletion strains, locus YER016W, strain bim1, active compounds read low 1.01 | S. cerevisiae deletion strains, locus YER110C, active compounds read low 0.978 | S. cerevisiae deletion strains, locus YER111C, strain swi4, active compounds read low 1.01 | S. cerevisiae deletion strains, locus YER155C, strain BEM2 (second series), active compounds read low 0.988 | S. cerevisiae deletion strains, locus YER155C, strain BEM2, active compounds read low 0.994 | S. cerevisiae deletion strains, locus YER167W, strain BCK2, active compounds read low 0.999 | S. cerevisiae deletion strains, locus YFR010W, strain ubp6, active compounds read low 0.993 | S. cerevisiae deletion strains, locus YGL078C, strain dbp3, active compounds read low 0.99 | S. cerevisiae deletion strains, locus YGL086W, strain mad1, active compounds read low 1.01 | S. cerevisiae deletion strains, locus YGL167C, strain pmr1, active compounds read low 0.999 | S. cerevisiae deletion strains, locus YGL173C, strain kem1, active compounds read low 0.998 | S. cerevisiae deletion strains, locus YGL227W, strain vid30, active compounds read low 1.03 | S. cerevisiae deletion strains, locus YGL240W, strain doc1, active compounds read low 0.998 | S. cerevisiae deletion strains, locus YGL248W, strain PDE1, active compounds read low 1.05 | S. cerevisiae deletion strains, locus YGL253W, strain hxk2, active compounds read low 1.01 | S. cerevisiae deletion strains, locus YGR078C, strain PAC10, active compounds read low 1.04 | S. cerevisiae deletion strains, locus YGR135W, strain pre9, active compounds read low 0.988 | S. cerevisiae deletion strains, locus YGR252W, strain gcn5, active compounds read low 1.03 | S. cerevisiae deletion strains, locus YHR013C, strain ard1, active compounds read low 0.978 | S. cerevisiae deletion strains, locus YHR027C, strain rpn1, active compounds read low 1.01 | S. cerevisiae deletion strains, locus YHR030C, strain SLT2, active compounds read low 1 and 0.99 | S. cerevisiae deletion strains, locus YHR079C, strain IRE1 (second series), active compounds read low 0.987 | S. cerevisiae deletion strains, locus YHR079C, strain IRE1, active compounds read low 0.961 | S. cerevisiae deletion strains, locus YHR094C, strain hxt1, active compounds read low 0.972 | S. cerevisiae deletion strains, locus YHR129C, strain ARP1, active compounds read low 1.03 | S. cerevisiae deletion strains, locus YHR142W, strain chs7, active compounds read low 1.01 | S. cerevisiae deletion strains, locus YHR200W, strain rpn10, active compounds read low 0.993 | S. cerevisiae deletion strains, locus YIL066C, strain RNR3, active compounds read low 1.03 | S. cerevisiae deletion strains, locus YIL073C, strain SPO22, active compounds read low 1.02 | S. cerevisiae deletion strains, locus YIL125W, strain kgd1, active compounds read low 0.992 | S. cerevisiae deletion strains, locus YIR030C, strain dcg1, active compounds read low 0.985 | S. cerevisiae deletion strains, locus YJL092W, strain hpr5, active compounds read low 0.985 | S. cerevisiae deletion strains, locus YJL095W, strain BCK1 (second series), active compounds read low 0.985 | S. cerevisiae deletion strains, locus YJL095W, strain BCK1, active compounds read low 1.06 and 0.982 | S. cerevisiae deletion strains, locus YJL115W, strain asf1, active compounds read low 0.995 | S. cerevisiae deletion strains, locus YJL129C, strain trk1, active compounds read low 1.04 | S. cerevisiae deletion strains, locus YJL134W, strain LCB3, active compounds read low 0.995 | S. cerevisiae deletion strains, locus YJL154C, strain vps35, active compounds read low 0.992 | S. cerevisiae deletion strains, locus YJL164C, strain tpk1, active compounds read low 1 | S. cerevisiae deletion strains, locus YJL166W, strain qcr8, active compounds read low 1.01 | S. cerevisiae deletion strains, locus YJL168C, strain set2, active compounds read low 0.993 | S. cerevisiae deletion strains, locus YJL187C, strain SWE1 (second series), active compounds read low 1.02 | S. cerevisiae deletion strains, locus YJR066W, strain TOR1, active compounds read low 0.996 | S. cerevisiae deletion strains, locus YKL009W, strain mrt4, active compounds read low 1.02 | S. cerevisiae deletion strains, locus YKL068W, active compounds read low 0.983 | S. cerevisiae deletion strains, locus YKL085W, strain MDH1 (second series), active compounds read low 0.993 | S. cerevisiae deletion strains, locus YKL085W, strain MDH1, active compounds read low 0.993 | S. cerevisiae deletion strains, locus YKL160W, strain elf1, active compounds read low 1 | S. cerevisiae deletion strains, locus YKR001C, strain vps1, active compounds read low 1.05 | S. cerevisiae deletion strains, locus YKR026C, strain gcn3, active compounds read low 1 | S. cerevisiae deletion strains, locus YKR091W, strain srl3, active compounds read low 0.996 | S. cerevisiae deletion strains, locus YLL001W, strain dnm1, active compounds read low 0.997 | S. cerevisiae deletion strains, locus YLL026W, active compounds read low 0.999 | S. cerevisiae deletion strains, locus YLL041C, strain sdh2, active compounds read low 0.992 | S. cerevisiae deletion strains, locus YLR027C, strain aat2, active compounds read low 1 | S. cerevisiae deletion strains, locus YLR039C, strain RIC1, active compounds read low 1.22 | S. cerevisiae deletion strains, locus YLR058C, strain SHM2, active compounds read low 1.01 | S. cerevisiae deletion strains, locus YLR102C, strain apc9, active compounds read low 0.977 | S. cerevisiae deletion strains, locus YLR113W, strain HOG1, active compounds read low 0.982 | S. cerevisiae deletion strains, locus YLR221C, strain rsa3, active compounds read low 1.02 | S. cerevisiae deletion strains, locus YLR258W, strain gsy2, active compounds read low 1.01 | S. cerevisiae deletion strains, locus YLR262C, strain YPT6 (second series), active compounds read low 1.01 | S. cerevisiae deletion strains, locus YLR262C, strain YPT6, active compounds read low 1.2 | S. cerevisiae deletion strains, locus YLR268W, strain sec22, active compounds read low 1.05 | S. cerevisiae deletion strains, locus YLR320W, strain mms22, active compounds read low 1 | S. cerevisiae deletion strains, locus YLR330W, strain CHS5, active compounds read low 1.01 | S. cerevisiae deletion strains, locus YLR342W, strain FKS1 (second series), active compounds read low 1.07 | S. cerevisiae deletion strains, locus YLR342W, strain FKS1, active compounds read low 1 | S. cerevisiae deletion strains, locus YLR357W, strain rsc2, active compounds read low 0.981 | S. cerevisiae deletion strains, locus YLR370C, strain arc18, active compounds read low 1.01 | S. cerevisiae deletion strains, locus YLR371W, strain rom2, active compounds read low 0.991 | S. cerevisiae deletion strains, locus YLR384C, strain iki3, active compounds read low 1.01 | S. cerevisiae deletion strains, locus YLR418C, strain cdc73, active compounds read low 1.07 | S. cerevisiae deletion strains, locus YML016C, strain PPZ1, active compounds read low 1 | S. cerevisiae deletion strains, locus YML032C, strain rad52, active compounds read low 0.998 | S. cerevisiae deletion strains, locus YML120C, strain ndi1, active compounds read low 1.01 | S. cerevisiae deletion strains, locus YML124C, strain tub3, active compounds read low 0.989 | S. cerevisiae deletion strains, locus YMR058W, strain fet3, active compounds read low 1 | S. cerevisiae deletion strains, locus YMR078C, strain ctf18, active compounds read low 0.982 | S. cerevisiae deletion strains, locus YMR125W, strain sto1, active compounds read low 0.985 | S. cerevisiae deletion strains, locus YMR129W, active compounds read low 0.93 | S. cerevisiae deletion strains, locus YMR205C, strain PFK2, active compounds read low 1 | S. cerevisiae deletion strains, locus YMR223W, strain ubp8, active compounds read low 1 | S. cerevisiae deletion strains, locus YMR231W, strain pep5, active compounds read low 0.989 | S. cerevisiae deletion strains, locus YMR307W, strain GAS1, active compounds read low 1.14 | S. cerevisiae deletion strains, locus YNL067W, strain RPL9B, active compounds read low 1.01 | S. cerevisiae deletion strains, locus YNL071W, strain lat1, active compounds read low 0.99 | S. cerevisiae deletion strains, locus YNL128W, strain TEP1, active compounds read low 1.03 | S. cerevisiae deletion strains, locus YNL183C, strain NPR1, active compounds read low 0.921 | S. cerevisiae deletion strains, locus YNL209W, strain ssb2, active compounds read low 0.985 | S. cerevisiae deletion strains, locus YNL233W, strain BNI4, active compounds read low 1.04 | S. cerevisiae deletion strains, locus YNL248C, strain rpa49, active compounds read low 1 | S. cerevisiae deletion strains, locus YNL250W, strain rad50, active compounds read low 0.952 | S. cerevisiae deletion strains, locus YNL271C, strain bni1, active compounds read low 0.994 | S. cerevisiae deletion strains, locus YNL298W, strain CLA4, active compounds read low 0.997 | S. cerevisiae deletion strains, locus YNL307C, strain MCK1, active compounds read low 0.975 | S. cerevisiae deletion strains, locus YNL322C, strain KRE1 (second series), active compounds read low 0.986 | S. cerevisiae deletion strains, locus YNR049C, strain mso1, active compounds read low 0.987 | S. cerevisiae deletion strains, locus YNR052C, strain pop2, active compounds read low 0.969 | S. cerevisiae deletion strains, locus YOL006C, strain TOP1, active compounds read low 1.36 | S. cerevisiae deletion strains, locus YOL012C, strain htz1 0.898 | S. cerevisiae deletion strains, locus YOL147C, strain pex11, active compounds read low 0.997 | S. cerevisiae deletion strains, locus YOR001W, strain rrp6, active compounds read low 1.02 | S. cerevisiae deletion strains, locus YOR061W, strain CKA2, active compounds read low 1.01 | S. cerevisiae deletion strains, locus YOR069W, strain VPS5, active compounds read low 0.996 | S. cerevisiae deletion strains, locus YOR070C, strain gyp1, active compounds read low 1 | S. cerevisiae deletion strains, locus YOR080W, strain dia2, active compounds read low 0.996 | S. cerevisiae deletion strains, locus YOR083W, strain WHI5, active compounds read low 0.996 | S. cerevisiae deletion strains, locus YOR106W, strain vam3, active compounds read low 1.02 | S. cerevisiae deletion strains, locus YOR136W, strain idh2, active compounds read low 0.995 | S. cerevisiae deletion strains, locus YOR144C, strain elg1, active compounds read low 0.978 | S. cerevisiae deletion strains, locus YOR184W, strain ser1, active compounds read low 1.07 | S. cerevisiae deletion strains, locus YOR231W, strain MKK1, active compounds read low 0.979 | S. cerevisiae deletion strains, locus YOR265W, strain rbl2, active compounds read low 0.995 | S. cerevisiae deletion strains, locus YOR270C, strain vph1, active compounds read low 1.02 | S. cerevisiae deletion strains, locus YOR290C, strain snf2, active compounds read low 1.02 | S. cerevisiae deletion strains, locus YOR316C, strain cot1, active compounds read low 1.01 | S. cerevisiae deletion strains, locus YPL051W, strain arl3, active compounds read low 0.993 | S. cerevisiae deletion strains, locus YPL078C, strain atp4, active compounds read low 1 | S. cerevisiae deletion strains, locus YPL106C, strain sse1, active compounds read low 0.975 | S. cerevisiae deletion strains, locus YPL240C, strain hsp82, active compounds read low 1 | S. cerevisiae deletion strains, locus YPL256C, strain CLN2, active compounds read low 0.973 | S. cerevisiae deletion strains, locus YPR119W, strain clb2, active compounds read low 1 | S. cerevisiae deletion strains, locus YPR141C, strain kar3, active compounds read low 0.976 | S. cerevisiae deletion strains, locus YPR163C, strain tif3, active compounds read low 1.01 | S. cerevisiae deletion strains, locus YPR167C, strain met16, active compounds read low 1.02 | S. cerevisiae deletion strains, strain wtn01, active compounds read low 1.01 | S. cerevisiae strains, strain wild type, active compounds read low 1.06
